Results taken from the supplement of paper PMC3334620.
The full ranking holds about 33,000 sequences; the median of “E-score (-0.5 to 0.5)” is about -0.017, and the highest 2% start at about 0.3. Many of the other results were omitted from the sample, so the highest values are more common in it than they were.

The sequences below were run against T1, Sut1 (UniProt P53032) (assay: PBM E-score (8-mer binding enrichment) (E-score (-0.5 to 0.5)); higher = stronger / more preferred TF binding). Conditions: protein concentration: 200 nM; construct: GST-full length.
T1 sequence: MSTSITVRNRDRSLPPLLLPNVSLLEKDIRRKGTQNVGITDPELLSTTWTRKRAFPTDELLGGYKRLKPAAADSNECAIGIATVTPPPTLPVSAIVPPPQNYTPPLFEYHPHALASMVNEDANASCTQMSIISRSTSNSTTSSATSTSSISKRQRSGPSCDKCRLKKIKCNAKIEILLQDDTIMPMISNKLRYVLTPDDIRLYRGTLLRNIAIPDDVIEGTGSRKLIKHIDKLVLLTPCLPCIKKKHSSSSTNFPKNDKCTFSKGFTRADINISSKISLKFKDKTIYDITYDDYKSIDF
Summary of the method: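 Using PURExpress in vitro transcription/translation, GST-tagged yeast transcription factors were made in full-length or DNA-binding-domain form. These were applied at about 100-200 nM to double-stranded universal all-10-mer Agilent arrays, and bound protein was detected with fluorescent anti-GST. Scans were normalised with masliner before the Universal PBM Analysis Suite assigned E-scores to ungapped eight-base words pooled with their reverse complements.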

Row | Sequence | PBM E-score
1 | CGAAGTCC | 0.378
2 | TACTCGCA | 0.0383
3 | GATCCGGA | 0.324
4 | CTTCCGTA | 0.181
5 | GCACCGGA | 0.338
6 | AATCACGT | -0.0474
7 | CTTGGAGA | -0.00672
8 | AGACTCCC | -0.319
9 | ACTACAAC | 0.266
10 | ACAAGTCA | -0.118
11 | AATGTGCT | 0.0947
12 | AATAATAT | 0.346
13 | CTAAATAG | 0.0251
14 | CCCCATAA | -0.104
15 | CACTTATA | 0.0975
16 | CACCCCTC | -0.352
17 | CGATTTAA | 0.242
18 | CAGTTTTA | 0.0952
19 | CAAGTTGC | 0.0786
20 | AATGATAA | 0.299
21 | CGGGGTTA | 0.382
22 | GTGCTACA | -0.0297

Row | Sequence | PBM E-score
23 | AGAGTCCA | -0.0986
24 | CCGGAAAC | 0.245
25 | GTAGGCAC | -0.102
26 | TACGGAAA | 0.278
27 | GCGGAACA | -0.11
28 | GCGTTACC | -0.158
29 | ATTGAAAT | 0.311
30 | CGTCCGCA | -0.177
31 | TATGATAA | 0.233
32 | CTTTTATC | 0.26
33 | GGGAGATA | -0.144
34 | CCTCCCTA | -0.367
35 | ACTAAAAC | 0.159
36 | GGTTAATA | 0.163
37 | GGGAGCTA | -0.176
38 | ACACCGGC | 0.0168
39 | TGTGGCAA | -0.0604
40 | ATACGGTG | 0.0347
41 | CGTTGGCA | -0.0897
42 | GTCCGATA | 0.362
43 | TAGTGCGA | -0.0645
44 | ACATCGCA | -0.067

Row | Sequence | PBM E-score
45 | ACAATCGG | 0.259
46 | ACCCCGAA | 0.332
47 | CCAACTCG | -0.141
48 | AACACTCC | 0.256
49 | TCCCCGGA | 0.364
50 | AGATCGTC | -0.0781
51 | AGAGTTAA | 0.0656
52 | CTATCTCC | 0.114
53 | GTTTGGCA | -0.0612
54 | TAGTCCGA | 0.48
55 | AGTTCGGG | 0.0543
56 | AATTAAAG | 0.198
57 | CTCCGAGA | 0.459
58 | TCCCTAGA | -0.00999
59 | ATGAGCTA | 0.0367
60 | ACCGAAGA | 0.222
61 | GGAAGCCC | -0.0417
62 | CACCGGTG | 0.0775
63 | GGATCAGA | -0.0639
64 | CGGACTAA | 0.454
65 | AGGTCCGC | 0.286
66 | GAGGCTAC | -0.349

Row | Sequence | PBM E-score
67 | CCTCCGTC | -0.0539
68 | ACAAATAC | 0.205
69 | GAGTGGTA | -0.0154
70 | ACTGGACT | -0.107
71 | CGCCGTTA | -0.0973
72 | ATATAAGC | 0.0532
73 | TACTTACA | 0.115
74 | ACCCACTC | 0.00249
75 | ATGACGTA | 0.0909
76 | GGCAATTA | 0.0911
77 | TATTTCAA | 0.301
78 | ATCACGGG | -0.0946
79 | ACTAATCA | 0.139
80 | GGGATACA | -0.064
81 | ATCAAGAT | 0.158
82 | CGGAGCCA | 0.294
83 | CAGCTCCG | 0.461
84 | AACAGTCA | -0.138
85 | TGTGTAAA | 0.194
86 | AGAACTAC | 0.0481
87 | GGTCGAAA | -0.14
